An excerpt weighted towards active compounds, which were near 18% of everything screened.
CtBP-E1A inh = inhibitors of CtBP/E1A interaction | AlphaScreen GST-E1A/His-CtBP binding, 1536-well; stronger effect = lower value | activity change, % (concentration not given with the values) | 340,000 compounds, 0.49% hits; in the data active means activity change below about -65%; inconclusive means mostly about -30% to -63%
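AlphaScreen with 125 nM GST-E1A and 125 nM His-CtBP (5X stocks) in Tris pH 8.0, 300 mM NaCl, BSA, Tween 20, TCEP. Compounds preincubated 2 h at 37 deg C, then glutathione donor/nickel acceptor beads added for 1 h at 37 deg C in dark.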
TDP1 inh = TDP1 (human) enzyme inhibition; Q9NUW8; recombinant TDP1, AlphaScreen DNA substrate cleavage; Potency, µM (titrated, usually from 130 µM), for inactives: at the highest dose activity change, negative = inhibition, hits mostly inhibitors; 350,000 compounds, 0.28% hits; further: potency means the concentration at half of the fitted maximal effect; nearly all actives have a fitted effect of over 40% in size
Target sequence (Q9NUW8 whole entry, looked up): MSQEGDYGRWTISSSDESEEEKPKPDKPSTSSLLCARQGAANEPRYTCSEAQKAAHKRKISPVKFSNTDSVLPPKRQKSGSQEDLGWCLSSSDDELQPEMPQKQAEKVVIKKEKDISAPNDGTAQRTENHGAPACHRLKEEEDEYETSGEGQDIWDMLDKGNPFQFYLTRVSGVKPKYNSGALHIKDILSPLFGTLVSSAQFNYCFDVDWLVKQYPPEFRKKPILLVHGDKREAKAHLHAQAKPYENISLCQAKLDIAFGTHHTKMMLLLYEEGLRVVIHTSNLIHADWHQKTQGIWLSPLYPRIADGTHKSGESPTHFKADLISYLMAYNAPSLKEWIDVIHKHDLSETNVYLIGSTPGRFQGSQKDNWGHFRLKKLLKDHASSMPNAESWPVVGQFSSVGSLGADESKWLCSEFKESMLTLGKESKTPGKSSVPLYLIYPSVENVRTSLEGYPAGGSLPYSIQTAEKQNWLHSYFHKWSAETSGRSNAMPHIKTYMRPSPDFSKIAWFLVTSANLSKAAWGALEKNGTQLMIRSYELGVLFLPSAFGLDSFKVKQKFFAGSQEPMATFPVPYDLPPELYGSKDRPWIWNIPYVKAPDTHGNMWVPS
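Compounds were preincubated with Tdp1 (1 nM final) for 15 min at room temperature before substrate (15 nM final) started a 5 min reaction; beads (10 ug/ml final) were then added for 10 min before AlphaScreen detection.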
IL-1B inflam inh = inflammasome signaling inhibition, IL-1 beta readout. activity change, % at 57.5 µM. THP-1 LPS/ATP IL-1B secretion, AlphaLISA, 16 h; stronger effect = lower value. 360,000 compounds, 4.7% hits; in the data active means activity change below about -50%; inconclusive means mostly about -30% to -49%
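Secreted IL-1B measured by AlphaLISA bead assay after 16 h compound exposure of THP-1 cells; compounds (final up to 57.5 uM) added 1 h before LPS (250 ng/mL) and ATP (1.25 mM) stimulation; lower signal means less secretion.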
Six1-Eya2 inh = Six1/Eya2 interaction inhibition; Q15475+O00167; AlphaScreen GST-Six1/His-Eya2 binding, biochemical; stronger effect = lower value; activity change, % (no concentration beside the values); 360,000 compounds, 0.56% hits; in the data active means activity change below about -65%; inconclusive means mostly about -30% to -63%
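Six1/Eya2 binding was read as AlphaScreen signal after compounds were pinned into GST-Six1 plus His-tagged Eya2 (5X stock 250/500 nM) in pH 8.0 Tris/NaCl/TCEP buffer, beads added, then incubated 1 h, 37 C, dark.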
TDP1 cell noCPT = qHTS for Inhibitors of human tyrosyl-DNA phosphodiesterase 1 (TDP1): qHTS in cells in absence of CPT; DT40 Tdp1-/- hTDP1 cells, no CPT, ATP luminescence, 48 h; Potency, µM (top dose mostly 46.2 µM), inactives show at the top dose activity change, negative = growth inhibition, most hits filed as inhibitors; 420,000 compounds, 15% hits; further: potency means the concentration at half of the fitted maximal effect; nearly all actives have a fitted effect of over 55% in size
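Chicken DT40 Tdp1-/- cells stably complemented with human TDP1 were seeded at 400 cells/well with DMSO in place of 20 nM camptothecin. After compound pinning, cells grew at least 48 hr at 37 °C; viability read by CellTiter-Glo luminescence.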
DT40 TDP1 CPT = DT40-hTDP1 cell growth loss with CPT. chicken DT40 Tdp1-/-;hTDP1 cells + 20 nM CPT, ATP luminescence, 48 h. Potency, µM (highest dose often 46.2 µM), for inactives: at the top dose activity change, negative = growth inhibition, usual class: inhibitors. 420,000 compounds, 12% hits. AID 686979; further: potency means the concentration at half of the fitted maximal effect; nearly all actives have a fitted effect of over 55% in size
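Cell growth measured by CellTiter-Glo luminescence after a minimum 48 h, 37 C compound exposure with 20 nM CPT in Tdp1-knockout DT40 cells stably expressing hTDP1, seeded 400/well; qHTS titration format.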
Active calls of the source: *; i = inactive; u = inconclusive; x = no result shown; [ ] = remark or other dose. Unless noted, the call rests on the fitted dose curve; in most records, active means well fitted curve in the direction sought with a large enough effect; inconclusive means small, poorly fitted or top-dose-only effect, or another doubt; inactive means no such curve, though single readings can be large; an effect the other way counts as inactive or inconclusive. On the % scale 0 is the no-effect control and ±100 the full control effect.

SMILES | CtBP-E1A inh | TDP1 inh | IL-1B inflam inh | Six1-Eya2 inh | TDP1 cell noCPT | DT40 TDP1 CPT
O=C(NNC(=O)C1CC1)c1cc2cc3ccccc3nc2s1 | x | 0% | -1 | -14 | u | 5%
Cc1ccc(SC[C@H](Cc2ccccc2)N2CC[C@@H](NC(=O)OCc3ccccc3)CCC2=O)cc1 | x | x | x | x | 13µM* | 18µM*
CCN(CC)CCOC(=O)CCc1cccc2ccccc12 | -1 | -8%[56.1 µM] | 0 | 2 | 1% | 0%
COC(=O)c1ccccc1NC(=O)CCCOc1cc(=O)n(C)c2ccccc12 | 4 | x | 26 | -1 | u | u
COc1cc(C(=O)NCCSc2ccc(F)cc2)cc(OC)c1OC | -7 | x | 7 | -6 | u | u
CCOC(=O)c1c(-c2ccccc2)csc1NC(=O)CSc1nc(C)cc(C)n1 | 16 | -3% | -22 | 8 | 23µM* | u
COc1ccc(CCCc2n[nH]c(=S)n2C)cc1C | -2 | 8% | -3 | 2 | -12% | -29%
CCOc1ccccc1C(=O)NC1CC2CCCC(C1)N2Cc1nnnn1Cc1ccco1 (stereo not drawn) | -1 | 5% | u | 6 | 16µM* | u
CC(=O)C1=C(O)C(=O)N(c2nnn(C)n2)C1c1cccs1 (stereo not drawn) | 5 | -1% | 15 | 1 | 6% | 16%
Cc1ccc(S(=O)(=O)c2cnc(SCC(=O)Nc3cccc(Cl)c3)nc2N)cc1C | x | 3% | x | x | 23µM* | u
Cc1ccc(S(=O)(=O)N2CCN(C(=O)Cn3c(=O)oc4ccccc43)CC2)cc1 | 6 | 0% | 1 | -14 | 3% | -5%
CN1CCNC(=O)C1CC(=O)O (stereo not drawn) | 7 | 3% | 2 | 3 | -1% | -7%
COc1ccc(/C=N/Nc2cc(N3CCOCC3)ncn2)c(OC)c1 | u | x | -29 | -1 | -21% | 4%
O=C(COC(=O)COc1ccc(Br)cc1)Nc1cccnc1Cl | x | 2% | 0 | 2 | -2% | -3%
O=C1Nc2cccnc2N(C(=O)CCl)c2ccccc21 | 4 | x | -96* | 1 | 2.6µM* | 3.3µM*
Oc1c(Cl)cc(Cl)cc1/C=N/c1nccs1 | -24 | 2% | -13 | -24 | u | 26µM*
CC1=C(C(=O)N(C(C)C)C(C)C)CC(CC(=O)NC2CC2)C(=O)N1Cc1ccc(C(C)(C)C)cc1 (stereo not drawn) | -16 | x | 0 | -21 | 29µM* | u
CCn1c(CN2CCC(C)CC2)nc2cc(S(=O)(=O)N3CCCCC3)ccc21 | 0 | x | -10 | -1 | 13µM* | u
Cc1n(C)c2cc(Cl)ccc2[n+]1Cc1ccccc1 | 4 | 6% | -1 | 2 | 23µM* | u
COc1ccccc1Cc1c(-c2ccco2)nc2cc(C)c(Br)c(C)n12 | -22 | x | -26 | -9 | 23µM* | u
CCOc1ccccc1NC(=O)COc1coc(CN2CCc3ccccc32)cc1=O | -9 | 0% | 19 | -27 | u | u
CC(=O)Nc1ccc(N=Cc2ccc(OCc3ccccc3)cc2)cc1 | 2 | 5% | 0 | 14 | -21% | -5%
CCCCCCSc1ccc(-c2nc3ccc(Cl)cn3c2NC2CCCCC2)cc1 | 4 | -5% | -2 | 0 | u | 26µM*
CC1(C)Cc2nc3sc4c(NCCO)ncnc4c3cc2CS1 | -11 | 5% | -3 | -17 | 21µM* | u
Cc1ccc(-c2csc3ncn(CC(=O)N4CCOCC4)c(=O)c23)cc1C | 4 | -2% | -21 | -3 | u | -17%
O=C(CNS(=O)(=O)c1ccc(Br)cc1)NCc1cccnc1 | 6 | 1% | i | 1 | -8% | 21%

High-throughput results: PubChem BioAssay, National Center for Advancing Translational Sciences (NCATS)
